Results on 40 compounds are retold here after PubChem BioAssay (EPA / NIEHS).

As a reminder, the AC50 is the concentration giving half of the maximal activity seen.

Active and inactive are the calls of the source. The calls were made as follows: active = hit-call score of the fitted dose curve at least 0.9, where 1 is the maximum; inactive = score below 0.9.

The nature of this test: APR_HepG2_MitoMass_72hr: Apredica 72-hour HepG2 Assay for Mitochondrial Mass (AID 2282924).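 Also: MitoTracker Red CMXRos stain intensity per cell imaged as mitochondrial mass.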 As to conditions: high-content imaging, actives raise or lower the signal. The protocol:
APR_HepG2_72hr is a cell-based, multiplexed-readout assay that uses HepG2, a human liver cell line, with measurements taken at 72 hours after chemical dosing in a 384-well plate.APR_HepG2_MitoMass_72hr is one of 10 assay component(s) measured or calculated from the APR_HepG2_72hr assay. It is designed to make measurements of cell phenotype, a form of morphology reporter, as detected with fluorescence intensity signals by HCS Fluorescent Imaging technology.Data from the assay component APR_HepG2_MitoMass_72hr was analyzed into 1 assay endpoint. This assay endpoint, APR_HepG2_MitoMass_72hr, was analyzed with bidirectional fitting relative to DMSO as the negative control and baseline of activity. Using a type of morphology reporter, gain or loss-of-signal activity can be used to understand changes in the signaling. Furthermore, this assay endpoint can be referred to as a primary readout, because this assay has produced multiple assay endpoints where this one serves a signaling function. To generalize the intended target to other relatable targets, this assay endpoint is annotated to the cell morphology intended target family, where the subfamily is organelle conformation.
Cells were treated with dimethyl sulfoxide (DMSO) as a solvent control at a final concentration of 0.5% v/v or with compounds in DMSO with a resulting final DMSO concentration of 0.5% v/v. Compound treatment was done at concentrations of 0.39, 0.78, 1.56, 3.12, 6.24, 12.5, 25, 50, 100, and 200 uM in duplicate on each plate. Cells were treated with compounds for 1, 24, or 72 hr. Carbonyl […] m-chloro-phenylhydrazone (CCCP) and taxol were used as positive controls for mitochondrial function and cytoskeletal stability, respectively; DMSO served as the negative control for this experiment. Cells were fixed by the direct addition of 50 uL formaldehyde in Hank's Balanced Salt Solution (HBSS) to a final concentration of 3.7%. After incubation in the fixation medium for 30 min at room temperature (293-298 K), cells were rinsed twice with HBSS and treated with cell permeabilization buffer (16 uL of 0.5% Triton X-100) for 10 min at room temperature (293-298 K) before labeling. For mitochondrial membrane potential and mitochondrial measurements, pre-fixed cells were incubated with 50 uL of MitoTracker Red CMXRos (Invitrogen) at a concentration of 250 nM for 30 min before fixation. In the remaining cases, post-fixed cells were labeled by incubation with a multiplexed mixture of primary antibodies in HBSS for 60 min at room temperature (293-298 K) to detect immunoreactivity of c-Jun (1:500), phospho-histone H3 (1:100), phospho-histone H2A.x (1:200), p53 (1:400), alpha-tubulin (1:200) and Hoechst 33342 (2 ug/mL). Cells were labeled for multiplexed imaging on two separate plates: a) Hoechst 33342, MitoTracker Red, phospho-histone H3, and alpha-tubulin, and b) Hoechst 33342, phospho-histone H2A.x, and c-Jun. A final rinse with HBSS (50 uL) was performed before analysis. The primary and secondary antibodies for the proteins were phospho-histone H3 (rabbit anti-phospho-histone H3 and FITC-donkey anti-rabbit IgG), phospho-histone H2A.x (mouse anti-phospho-histone H2A.x and FITC-donkey anti-mouse IgG), c-Jun (rabbit anti-phospho-c-Jun and Cy3-donkey anti-rabbit IgG), p53 (sheep anti-p53 and Cy5-donkey anti-sheep IgG), alpha-tubulin (mouse anti-alpha-tubulin and Cy5-donkey anti-mouse IgG). These antibodies are available as the CellCiphr HepG2 assay kit (Millipore).Digital images of each well were captured using a Cellomics ArrayScan VTI (Thermo Scientific Cellomics) (0.8 NA objective, 0.63x optical coupler, and XF-93 filter set) at 20x magnification. The images were acquired using the autofocus feature of the ArrayScan instrument, which entails the following steps. First, the camera focuses on channel 1 (Hoechst 33342), where nuclei are identified. Second, a Z offset of 1 um is used for capturing mitochondria (MitoTracker Red). […]
In the case of `CCC(C)(C)c1ccc(O)cc1`, the AC50 was 88 µM (active). In the case of `ClC(Cl)(Cl)c1ccccc1`, the compound was classed as inactive. Take `CCN(CC)c1ccccc1`: the outcome was inactive.

For `O=C(O)C(Cl)Cl`, the compound was classed as inactive.

As to `O=P1(N(CCCl)CCCl)NCCCO1` (stereo not given), the result was inactive. `ClC(Cl)c1ccccc1`: the compound was called inactive. As for `OCC1CO1` (stereo not given), the outcome was inactive. Still for that read-out and setting: the same measure for `COCCOCCO`: “inactive”; for `[N-]=[N+]=[N-]`: “inactive”; for `CC(C)(C)OOC(C)(C)C`: “inactive”.

Regarding `Nc1cc2c3c(c1)C(c1ccccc1)=N[C@@H](NC(=O)c1cccnc1)C(=O)N3CC2`, the compound was classed as inactive.

Take `CCCCN(CCCC)N=O`: the call was inactive.

For `Cc1ccc(O)cc1C`, the call was inactive. Same read-out and setting: the same measure for `CCCCCCCc1ccc(O)cc1`: “inactive”; for `c1nc[nH]n1`: “inactive”. The same measure, in the same setting: the same measure for `CN(C)C(=O)Cl`: “inactive”.

On to `ClC1=C(Cl)C2(Cl)C3C(Cl)C(Cl)CC3C1(Cl)C2(Cl)Cl` (stereo not given), for which the AC50 was 136 µM (active). Still for that read-out and setting: the same measure for `Nc1ccc2ccccc2c1`: 69.8 µM (active). As to `CCOc1ccc(C(C)(C)COCc2cccc(Oc3ccccc3)c2)cc1`, the compound was called inactive. The same measure, in the same setting: the same measure for `CC(Cl)(Cl)C(=O)O`: “inactive”; for `c1ccc2c(c1)Nc1ccccc1S2`: “inactive”; for `O=P(Oc1ccccc1)(Oc1ccccc1)Oc1ccccc1`: “inactive”. `CCOS(=O)(=O)OCC`: the outcome was inactive. Take `Cc1cccc(N)c1`: the outcome was inactive. Same read-out and setting: the value for `Nc1ccc(Cl)cc1` was “inactive”.

As for `CCCCc1ccccc1`, the result was inactive. In the case of `CCOC(=O)c1ccccc1C(=O)OCC`, the result was inactive. The same measure, in the same setting: the value for `Cc1ccc([N+](=O)[O-])cc1C` was “inactive”; that for `CCC1(c2ccccc2)C(=O)N=C(O)NC1=O` (stereo not given) was “inactive”; that for `CC(Cc1ccc(OCC(=O)O)cc1)NCC(O)c1csc(C(F)(F)F)n1` (stereo not given) was “inactive”. On to `CSC(C)(C)C=NO`, for which the call was inactive.

Turning to `CC(C)(C)c1ccc(O)cc1`, the call was inactive. Still for that read-out and setting: the same measure for `c1ccc(OP(Oc2ccccc2)Oc2ccccc2)cc1`: “inactive”. On the same count and under the same terms, the same measure for `CCCCN(CCCC)SN(C)C(=O)Oc1cccc2c1OC(C)(C)C2`: “inactive”.

With `CCCN(CCC)c1c([N+](=O)[O-])cc(C(C)C)cc1[N+](=O)[O-]`, the half-maximal activity concentration (AC50) is 40.9 µM (active). Take `Cc1ccc(N)cc1N`: the result was inactive. On the same count and under the same terms, the same measure for `CCNc1nc(Cl)nc(NC(C)(C)C)n1`: “inactive”; for `O=[N+]([O-])c1ccccc1`: “inactive”; for `CCOP(=S)(Oc1ccc([N+](=O)[O-])cc1)c1ccccc1` (stereo not given): “inactive”.

With `O=[N+]([O-])c1ccc(Cl)c(Cl)c1`, the result was inactive.
